# Data published in PubChem BioAssay (NCI).
# Compounds without any hit were thinned out: in the full panel of roughly 79,000, 15% have a hit. Activity calls are given as the source filed them. Rule as the data show it: active = growth inhibition above about 70%; inactive = the rest.
# Assay: NCI Yeast Anticancer Drug Screen. Data for the rad50EPP+ strain (AID 151);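 also: 0% = growth of vehicle-treated control cultures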
# Details: S. cerevisiae rad50 mutant strain, stronger effect = higher value
# Experimental: Growth inhibition of yeast strains with defined genetic alterations is measured as a screen for potential anti-cancer activity. Selected strains with alterations in DNA damage repair or cell cycle control were exposed to compounds and growth inhibition was measured relative to vehicle treated controls. The strain used in this assay is rad50EPP+
SMILES,growth inhibition (at 1.2 µM),growth inhibition (at 3.7 µM),growth inhibition (at 11.0 µM),growth inhibition (at 33.0 µM),growth inhibition (at 100.0 µM)
CCCCCCCCCCCCCCCCCCNC,14% (inactive),10% (inactive),8% (inactive),48% (inactive),89% (active)
COc1cc(/C=C2\CCc3ccccc3C2=O)cc(OC)c1OC,1% (inactive),2% (inactive),17% (inactive),30% (inactive),40% (inactive)
N#CC(C(=O)Nc1ccccc1)C1=C(Cl)C(=O)c2ccccc2C1=O (stereo not given),13% (inactive),43% (inactive),97% (active),97% (active),96% (active)
CC1OCC2OC(C)OC(C3C4=C(CC(C)(C)CC4=O)OC4=C3C(=O)CC(C)(C)C4)C2O1 (stereo not given),-3% (inactive),-5% (inactive),-4% (inactive),-1% (inactive),1% (inactive)
CCCC/C=C/C(CC)(C(=O)OCC)C(=O)OCC,-2% (inactive),1% (inactive),-2% (inactive),3% (inactive),39% (inactive)
CCCS(=O)(=O)Nc1ccc(Nc2c3ccccc3nc3ccccc23)c(OC)c1,-32% (inactive),-21% (inactive),-20% (inactive),16% (inactive),69% (inactive)
CCC(C(=O)O)C1=C(c2ccccc2)CCc2ccccc21 (stereo not given),0% (inactive),2% (inactive),7% (inactive),26% (inactive),44% (inactive)
COc1ccccc1N=NC(C(=O)c1ccccc1)C(=O)c1ccccc1,-47% (inactive),-21% (inactive),1% (inactive),17% (inactive),62% (inactive)
